# Giardia kill: Giardia lamblia killing; Giardia lamblia trophozoite viability; activity change, % at 7.66 µM, hits read low; 340,000 tested, 0.15% active; AID 540267; in the data active = activity change below about -80%; inconclusive = between about -30% and that limit;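 note: parasites exposed to compound for two days anaerobically before the ATP read; % is set by controls: 0 for no effect and ±100 for the full control effect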
#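 Luminescent ATP signal served as the viability read-out, measured 15-30 min after adding ATP detection reagent to trophozoites that had been incubated with compounds for 48 hrs at 37 deg C anaerobically at 100 cells/well.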
# ELG1 DNA repair: blocks ELG1-dependent DNA repair in HEK293T cells | Potency, µM (titrated, usually from 46.1 µM), for inactives: at the top dose activity change, negative = inhibition, usual class: inhibitors | 330,000 tested, 2.3% active | HEK293T ELG1-luciferase reporter, luminescence, 16 h; DNA damage induced by 5-fluorouridine | AID 504467; note: potency is the fitted concentration of half-maximal effect; % is set by controls: 0 for no effect and ±100 for the full control effect; nearly all actives have a fitted effect of over 55% in size
#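 5-Fluorouridine DNA damage + compound/DMSO, 2,000 cells/well, 16 h, 37 °C/5% CO2. ONE-Glo, 30 min RT, luminescence. Readout = decrease in reporter signal.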
# TRPV1 PAM: enhances activation of the human vanilloid receptor TRPV1; TRPV1-expressing cells, Fluo-8 calcium influx, capsaicin EC20 potentiation; potentiation, % at 8.33 µM; 320,000 tested, 0.02% active; Q8NER1; in the data active = potentiation above about 80%; inconclusive = between about 30% and that limit; note: 0% is about no effect
# Target sequence (Q8NER1 whole entry, looked up): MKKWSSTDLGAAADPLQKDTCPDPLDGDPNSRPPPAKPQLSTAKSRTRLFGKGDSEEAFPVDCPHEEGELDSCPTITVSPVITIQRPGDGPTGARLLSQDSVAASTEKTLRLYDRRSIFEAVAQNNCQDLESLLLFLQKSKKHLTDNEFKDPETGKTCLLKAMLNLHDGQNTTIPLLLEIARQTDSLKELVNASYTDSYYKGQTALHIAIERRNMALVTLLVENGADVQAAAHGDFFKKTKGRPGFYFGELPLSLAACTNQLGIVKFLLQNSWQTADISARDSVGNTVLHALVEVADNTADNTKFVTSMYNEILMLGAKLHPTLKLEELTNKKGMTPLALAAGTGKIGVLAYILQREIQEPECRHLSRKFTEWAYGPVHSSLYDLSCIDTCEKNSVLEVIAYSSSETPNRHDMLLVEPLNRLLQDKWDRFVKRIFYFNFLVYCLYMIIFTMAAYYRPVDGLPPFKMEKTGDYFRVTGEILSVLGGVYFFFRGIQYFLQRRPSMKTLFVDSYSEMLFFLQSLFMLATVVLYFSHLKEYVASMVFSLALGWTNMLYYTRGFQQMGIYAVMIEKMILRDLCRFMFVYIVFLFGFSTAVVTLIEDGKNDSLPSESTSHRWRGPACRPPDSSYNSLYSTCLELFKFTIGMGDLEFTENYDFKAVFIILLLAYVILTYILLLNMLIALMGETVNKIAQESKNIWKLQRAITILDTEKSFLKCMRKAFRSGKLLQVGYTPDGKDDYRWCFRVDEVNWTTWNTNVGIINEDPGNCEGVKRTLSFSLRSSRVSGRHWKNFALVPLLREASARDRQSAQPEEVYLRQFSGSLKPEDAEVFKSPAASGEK
#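 Cells expressing TRPV1 were dye-loaded with Fluo-8 and read kinetically: 10 s baseline, 3 min after compound (agonist portion), then 2 min after EC20 capsaicin (allosteric enhancer portion). Calcium-bound dye fluorescence at 480/520 nm.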
# TRPV1 agonist: human TRPV1 agonism; Q8NER1; TRPV1-expressing cells, Fluo-8 calcium influx, agonist mode; activation, % at 8.33 µM; 320,000 tested, 0.19% active; in the data active = activation above about 80%; inconclusive = between about 30% and that limit; note: 0% is about no effect
#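 TRPV1-expressing cells were cultured overnight at 35.5C and loaded with Fluo-8 calcium dye for 40 to 90 min at room temperature. After a 10 s baseline, compound was added and calcium influx was read kinetically for 3 min (ex 480/em 520 nm).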
# FUS yeast rescue: FUS proteinopathy suppression in yeast; S. cerevisiae FUS-expressing, growth rescue, OD600, 24 h; Potency, µM (top dose mostly 76.6 µM), most hits filed as activators; 390,000 tested, 0.24% active;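 note: potency is the fitted concentration of half-maximal effect; plate controls were DMSO vehicle for no effect and reference control for full effect; nearly all actives have a fitted effect of over 55% in size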
#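 Galactose (2%) drives FUS expression in yeast precultured in raffinose; seeding density OD 0.005. Test compounds incubated 24hr at 30C and 99% humidity before absorbance at 600 nm was measured.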
# Starred values were filed as active, the others as inactive; i = inactive; ? = inconclusive; nt = no result given. An excerpt weighted towards active compounds, which were near 2.3% of everything screened. Unless noted, calls come from the whole dose curve; as a rule, active = well fitted curve in the direction sought with a large enough effect; inconclusive = small, poorly fitted or top-dose-only effect, or another doubt; inactive = no such curve, though single readings can be large; an effect the other way counts as inactive or inconclusive.
SMILES,Giardia kill,ELG1 DNA repair,TRPV1 PAM,TRPV1 agonist,FUS yeast rescue
O=C(Nc1ccc2c(c1)Cc1ccccc1-2)c1cc2ccccc2o1,-1,nt,nt,nt,i
COc1ccc(N2CCN(S(=O)(=O)c3cc(-c4cc(C)no4)ccc3C(C)C)CC2)cc1,-6,7.3µM*,2,1,i
COc1cc(C(=O)Nc2nc(OC)c(-c3ccccc3)c(OC)n2)cc(OC)c1OC,0,9.2µM*,9,-3,i
COC(=O)c1sc(-c2ccc(C(C)(C)C)cc2)cc1NC(=O)CSCC(=O)O,-2,9%,11,4,28µM*
Cc1ccccc1C(=O)Nc1cccc(C(=O)OCc2cc(=O)n3nc(C4CC4)sc3n2)c1,nt,nt,nt,nt,i
C=C1CCN(C(Cc2ccccc2)C(=O)NCc2ccc(Cl)c(Cl)c2)S(=O)(=O)c2ccccc21 (stereo not drawn),11,nt,nt,nt,nt
CCN(CC)S(=O)(=O)c1cc(NC(=O)C(C)OC(=O)c2[nH]c(C)c(C(C)=O)c2C)ccc1C (stereo not drawn),2,10µM*,-11,26,nt
CC1CCCN(S(=O)(=O)c2ccc(NC(=O)CN3C(=O)NC(C)(c4ccccc4)C3=O)cc2)C1 (stereo not drawn),-3,-9%,0,-3,28µM*
c1ccc(-c2nnc(-c3ccccn3)c(-c3ccccn3)n2)nc1,9,2%,11,-8,i
COc1ccc(-c2cc(C(F)(F)F)nc(SCC(=O)NCCc3ccccc3)n2)cc1OC,nt,nt,nt,nt,i
O=C(CCn1c(=O)[nH]c2ccsc2c1=O)N1CCN(c2ccc([N+](=O)[O-])cc2)CC1,12,18µM*,3,2,i
Cc1cc(C)c(C)c(S(=O)(=O)N2CCC(C(=O)Nc3ccc(S(=O)(=O)N4CCOCC4)cc3)CC2)c1C,5,12µM*,-7,1,i
O=C1c2cccc3cccc(c23)C(=O)N1CCN1CCN(CC(O)COc2ccc3ccccc3c2)CC1 (stereo not drawn),3,9.2µM*,-1,-6,i
CCOc1ccc(NC(=O)CN(C)C(=O)c2ccccc2OCCOc2ccccc2)cc1OCC,-25,12µM*,5,0,nt
CC(=O)Nc1ccc(Nc2ncnc3c2cnn3-c2ccc(C)cc2C)cc1,11,-11%,-17,87*,i
CCN(CC)S(=O)(=O)c1cc(C(=O)Nc2cc(Cl)ccc2N2CCN(C)CC2)ccc1Cl,-1,18µM*,8,-1,i
O=C(C1=C[C@@H](c2ccc3c(c2)OCO3)C[C@@H](OCCCCO)O1)N1CCN(Cc2ccc3c(c2)OCO3)CC1,0,0%,0,22,i
CCOC(=O)Cc1csc(NC(=O)COc2ccc(OC)cc2)n1,1,-15%,1,7,i
CC(=O)c1c(C)[nH]c(C(=O)OCC(=O)Nc2cccc(S(=O)(=O)N3CCCC3)c2)c1C,-1,?,-8,2,nt
Cc1ccc(-c2nc(Nc3ccc(O)cc3)c3ccccc3n2)cc1,1,?,-2,?,i
COc1ccc2nc(NC(=O)CCn3cccc3)sc2c1,-18,26%,8,1,nt
CCc1nnc(NC(=O)C2Cc3ccccc3CN2S(=O)(=O)c2ccc(C)cc2)s1 (stereo not drawn),15,?,?,-5,14µM*
CCOc1cc(C(=S)N2CCCC2)ccc1OC,-3,-5%,2,1,i
COc1ccc(C)cc1NC(=O)C(Sc1nnnn1C)c1ccccc1 (stereo not drawn),-18,-2%,-3,22,i
Cc1nnc(N2C(=O)C(O)=C(C(=O)c3ccco3)C2c2ccc(F)cc2)s1 (stereo not drawn),13,-28%,14,11,i
SMILES,Giardia kill,ELG1 DNA repair,TRPV1 PAM,TRPV1 agonist,FUS yeast rescue
COc1ccc2c(C)c(CCC(=O)NCc3ccc(C)cc3)c(=O)oc2c1,nt,nt,nt,nt,i
Cc1cc2cc(C(c3nnnn3Cc3ccco3)N3CCc4ccccc43)c(=O)[nH]c2cc1C (stereo not drawn),-12,-27%,5,-2,?
O=C(/C=C/c1ccc([N+](=O)[O-])s1)N1CCCCC1,-82*,?,-38,?,i
C=CCNC(=O)c1c(N)n(-c2cccc(S(N)(=O)=O)c2)c2nc3ccccc3nc12,24,9.2µM*,4,1,i
Cc1nc(Nc2ccc(Cl)cc2)c2nnn(Cc3ccccc3)c2n1,-7,-1%,-7,-2,i
Nc1nc(NCc2ccccc2)c2[nH]cnc2n1,10,nt,nt,nt,nt
CCOC(=O)c1c(Nc2ccccc2OCCOC)n[nH]c1C,-7,21µM*,-7,0,i
O=C(CSc1nnc(-c2ccccc2)n1-c1ccc(Cl)cc1)Nc1ccccc1-c1ccccc1,nt,nt,nt,nt,8.9µM*
CCN(CC)S(=O)(=O)c1ccc(NC(=O)c2cc(=O)[nH]c3ccccc23)cc1,-19,?,-3,0,i
COc1ccc(N2CCn3c2nc2c3c(=O)n(CCCc3ccccc3)c(=O)n2C)c(OC)c1,-6,21µM*,-8,9,i
Cc1ccc(CN2CCC(CNC(=O)c3cc4ccc5cccnc5c4[nH]3)CC2)cc1,nt,nt,nt,nt,i
COc1ccc(-c2nnn(CC(=O)N3CCN(c4ccc(F)cc4)CC3)n2)cc1,10,10%,4,0,i
Cc1ccc2ncnc(NCc3ccco3)c2c1,0,nt,nt,nt,nt
CC1(C)Cc2cccc(OCC(=O)N3CCN(S(=O)(=O)c4ccc(F)cc4)CC3)c2O1,8,-9%,-11,?,i
O=C(/C=C/c1ccc([N+](=O)[O-])s1)N1CCCC1,-87*,15µM*,4,6,i
Cc1[nH]c(=O)[nH]c(=O)c1S(=O)(=O)Nc1cccc(Cl)c1C,nt,nt,nt,nt,i
Cc1nc2ccccc2n1CCc1nc2c3ccccc3nc(SCC(=O)Nc3ccc(C(C)C)cc3)n2n1,nt,nt,nt,nt,i
COc1ccc2c(c1)C(=O)[C@@H](OC(=O)NCc1ccc3c(c1)OCO3)[C@H](c1ccc(OC)c(Br)c1)O2,nt,18µM*,6,1,nt
CCN1C=CC(=C2C(=O)c3ccccc3C2=O)C=C1,-94*,?,nt,nt,i
c1ccc(C2=Nn3c(nnc3-c3ccncc3)SC2)cc1,5,8.2µM*,-2,-5,i
CCOC(=O)c1c(NC(=O)c2cc(-c3ccc(OC)c(OC)c3)on2)sc2c1CCCC2,nt,nt,nt,nt,i
